In PubChem BioAssay AID1159580 (chemical genetic matrix, 2015):
Several values for one entry are separate records, joined by “and”; a condition that tells them apart may be missing. Equal entries are not always repeated. About 2,000 (36%) of roughly 5,500 compounds were called active. About 18% were inconclusive and are not listed. No stated cut-off is given here; in the data, active means normalized growth mostly below about 0.91 (no sharp cut-off); inconclusive means no clear call, values can overlap the other calls; inactive means mostly above about 0.92. Some of the results follow.

Assay: chemical genetic growth profiling, strain panel (AID 1159580);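 further: tested at 20 µM; growth read once vehicle control cultures reached saturation at 30 °C; 1 = growth at the plate median or of vehicle wells; lower values mean less growth of the strain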
Conditions: S. cerevisiae deletion strains, growth OD

Measured: normalized growth

CC1(C)O[C@@H]2CC3C4C[C@H](F)C5=CC(=O)C=C[C@]5(C)[C@@]4(F)[C@@H](O)C[C@]3(C)[C@]2(C(=O)CO)O1 (stereo partly specified)
inactive: locus YAL013W, strain DEP1, active compounds read low 1 | locus YAL021C, strain ccr4, active compounds read low 1.01 | locus YAL026C, strain drs2, active compounds read low 1 | locus YAL030W, strain snc1, active compounds read low 1.01 | locus YBL061C, strain skt5, active compounds read low 1.01 | locus YBR009C, strain hhf1, active compounds read low 1.01 | locus YBR021W, strain FUR4, active compounds read low 0.995 | locus YBR023C, strain chs3, active compounds read low 1.03 | locus YBR171W, strain sec66, active compounds read low 1.02 | locus YBR229C, strain ROT2, active compounds read low 0.999 | locus YBR231C, strain swc5, active compounds read low 1.01 | locus YBR279W, strain paf1, active compounds read low 1.05 | locus YCL011C, strain gbp2, active compounds read low 1.03 | locus YCL016C, strain dcc1, active compounds read low 1.02 | locus YCL029C, strain bik1, active compounds read low 1.01 | locus YCL061C, strain MRC1, active compounds read low 1.03 | locus YCL069W, strain vba3, active compounds read low 1.02 | locus YCR088W, strain abp1, active compounds read low 1.01 | locus YDL005C, strain med2, active compounds read low 1.02 | locus YDL035C, strain GPR1, active compounds read low 0.982 | locus YDL040C, strain nat1, active compounds read low 1.01 | locus YDL074C, strain BRE1, active compounds read low 1 | locus YDL101C, strain DUN1, active compounds read low 1.01 | locus YDL185W, strain tfp1, active compounds read low 1.01 | locus YDL192W, strain arf1, active compounds read low 1.01 | locus YDR001C, strain nth1, active compounds read low 1.02 | locus YDR069C, strain doa4, active compounds read low 1 | locus YDR101C, strain arx1, active compounds read low 0.988 | locus YDR137W, strain rgp1, active compounds read low 1.02 | locus YDR159W, strain sac3, active compounds read low 0.973 | locus YDR162C, strain NBP2, active compounds read low 0.993 | locus YDR195W, strain ref2 1.01 | locus YDR297W, strain sur2, active compounds read low 1.01 | locus YDR318W, strain mcm21, active compounds read low 1.02 | locus YDR334W, strain swr1, active compounds read low 1.01 | locus YDR335W, strain msn5, active compounds read low 1.02 | locus YDR388W, active compounds read low 1.01 | locus YDR392W, strain spt3, active compounds read low 0.975 | locus YDR502C, strain sam2, active compounds read low 1.01 | locus YEL003W, strain gim4, active compounds read low 1 | locus YEL037C, strain rad23, active compounds read low 1.01 | locus YEL061C, strain CIN8 (second series), active compounds read low 1.02 | locus YEL061C, strain CIN8, active compounds read low 0.992 | locus YER015W, strain faa2, active compounds read low 1.01 | locus YER016W, strain bim1, active compounds read low 1.01 | locus YER110C, active compounds read low 1.02 | locus YER111C, strain swi4, active compounds read low 1.01 | locus YER155C, strain BEM2 (second series), active compounds read low 1.02 | locus YER155C, strain BEM2, active compounds read low 0.997 | locus YER167W, strain BCK2, active compounds read low 1 | locus YFR010W, strain ubp6, active compounds read low 1.01 | locus YGL078C, strain dbp3, active compounds read low 1.02 | locus YGL086W, strain mad1, active compounds read low 0.992 | locus YGL167C, strain pmr1, active compounds read low 1.01 | locus YGL173C, strain kem1, active compounds read low 1.01 | locus YGL227W, strain vid30, active compounds read low 1.02 | locus YGL240W, strain doc1, active compounds read low 0.997 | locus YGL248W, strain PDE1, active compounds read low 1.01 | locus YGL253W, strain hxk2, active compounds read low 1.01 | locus YGR078C, strain PAC10, active compounds read low 0.994 | locus YGR135W, strain pre9, active compounds read low 1.07 | locus YGR252W, strain gcn5, active compounds read low 1.07 | locus YHR013C, strain ard1, active compounds read low 1.05 | locus YHR027C, strain rpn1, active compounds read low 1.01 | locus YHR030C, strain SLT2, active compounds read low 0.99 and 0.972 | locus YHR079C, strain IRE1 (second series), active compounds read low 1.01 | locus YHR079C, strain IRE1, active compounds read low 0.969 | locus YHR094C, strain hxt1, active compounds read low 1.02 | locus YHR129C, strain ARP1, active compounds read low 0.997 | locus YHR142W, strain chs7, active compounds read low 1.03 | locus YHR200W, strain rpn10, active compounds read low 1.02 | locus YIL066C, strain RNR3, active compounds read low 0.993 | locus YIL073C, strain SPO22, active compounds read low 1.02 | locus YIL125W, strain kgd1, active compounds read low 1.01 | locus YIR030C, strain dcg1, active compounds read low 1.02 | locus YJL092W, strain hpr5, active compounds read low 1.02 | locus YJL095W, strain BCK1 (second series), active compounds read low 1.02 | locus YJL095W, strain BCK1, active compounds read low 1.01 and 0.978 | locus YJL115W, strain asf1, active compounds read low 1.01 | locus YJL129C, strain trk1, active compounds read low 1.02 | locus YJL134W, strain LCB3, active compounds read low 1 | locus YJL154C, strain vps35, active compounds read low 1.01 | locus YJL164C, strain tpk1, active compounds read low 1.01 | locus YJL166W, strain qcr8, active compounds read low 1.03 | locus YJL168C, strain set2, active compounds read low 1.02 | locus YJL187C, strain SWE1 (second series), active compounds read low 0.999 | locus YJL187C, strain SWE1, active compounds read low 1.01 | locus YJR043C, strain POL32, active compounds read low 0.988 | locus YJR066W, strain TOR1, active compounds read low 0.952 | locus YJR075W, strain HOC1, active compounds read low 0.994 | locus YKL009W, strain mrt4, active compounds read low 0.996 | locus YKL068W, active compounds read low 1.01 | locus YKL085W, strain MDH1 (second series), active compounds read low 1.01 | locus YKL085W, strain MDH1, active compounds read low 1.01 | locus YKL160W, strain elf1, active compounds read low 1.03 | locus YKL190W, strain CNB1, active compounds read low 0.994 | locus YKR001C, strain vps1, active compounds read low 1 | locus YKR026C, strain gcn3, active compounds read low 1.01 | locus YKR091W, strain srl3, active compounds read low 1.01 | locus YLL001W, strain dnm1, active compounds read low 1.01 | locus YLL026W, active compounds read low 1.01 | locus YLL041C, strain sdh2, active compounds read low 1.01 | locus YLR027C, strain aat2, active compounds read low 1.01 | locus YLR039C, strain RIC1, active compounds read low 1.05 | locus YLR058C, strain SHM2, active compounds read low 1.01 | locus YLR102C, strain apc9, active compounds read low 1.02 | locus YLR113W, strain HOG1, active compounds read low 0.994 | locus YLR221C, strain rsa3, active compounds read low 1.02 | locus YLR258W, strain gsy2, active compounds read low 1.01 | locus YLR262C, strain YPT6 (second series), active compounds read low 1.04 | locus YLR262C, strain YPT6, active compounds read low 0.968 | locus YLR268W, strain sec22, active compounds read low 1.01 | locus YLR320W, strain mms22, active compounds read low 1.04 | locus YLR330W, strain CHS5, active compounds read low 1 | locus YLR342W, strain FKS1 (second series), active compounds read low 1.01 | locus YLR342W, strain FKS1, active compounds read low 1.02 | locus YLR357W, strain rsc2, active compounds read low 1.01 | locus YLR370C, strain arc18, active compounds read low 1.01 | locus YLR371W, strain rom2, active compounds read low 1.01 | locus YLR384C, strain iki3, active compounds read low 1.02 | locus YLR418C, strain cdc73, active compounds read low 1.03 | locus YML016C, strain PPZ1, active compounds read low 0.998 | locus YML032C, strain rad52, active compounds read low 1.01 | locus YML120C, strain ndi1, active compounds read low 1.03 | locus YML124C, strain tub3, active compounds read low 1.01 | locus YMR058W, strain fet3, active compounds read low 1.01 | locus YMR078C, strain ctf18, active compounds read low 1.01 | locus YMR125W, strain sto1, active compounds read low 1.03 | locus YMR129W, active compounds read low 1.01 | locus YMR205C, strain PFK2, active compounds read low 1.01 | locus YMR223W, strain ubp8, active compounds read low 1.04 | locus YMR231W, strain pep5, active compounds read low 1.01 | locus YMR307W, strain GAS1, active compounds read low 0.967 | locus YNL067W, strain RPL9B, active compounds read low 0.993 | locus YNL071W, strain lat1, active compounds read low 1.02 | locus YNL128W, strain TEP1, active compounds read low 1.01 | locus YNL183C, strain NPR1, active compounds read low 0.975 | locus YNL209W, strain ssb2, active compounds read low 1.02 | locus YNL233W, strain BNI4, active compounds read low 1 | locus YNL248C, strain rpa49, active compounds read low 1.01 | locus YNL250W, strain rad50, active compounds read low 1.05 | locus YNL271C, strain bni1, active compounds read low 1.02 | locus YNL298W, strain CLA4, active compounds read low 1.01 | locus YNL307C, strain MCK1, active compounds read low 1.03 | locus YNL322C, strain KRE1 (second series), active compounds read low 1.03 | locus YNR049C, strain mso1, active compounds read low 1 | locus YNR052C, strain pop2, active compounds read low 1.01 | locus YOL012C, strain htz1 0.765 | locus YOL147C, strain pex11, active compounds read low 1.02 | locus YOR001W, strain rrp6, active compounds read low 0.98 | locus YOR061W, strain CKA2, active compounds read low 1.01 | locus YOR069W, strain VPS5, active compounds read low 1 | locus YOR070C, strain gyp1, active compounds read low 1.03 | locus YOR080W, strain dia2, active compounds read low 1.02 | locus YOR083W, strain WHI5, active compounds read low 1.04 | locus YOR106W, strain vam3, active compounds read low 1.04 | locus YOR136W, strain idh2, active compounds read low 1.01 | locus YOR144C, strain elg1, active compounds read low 1.01 | locus YOR184W, strain ser1, active compounds read low 1.02 | locus YOR231W, strain MKK1, active compounds read low 0.986 | locus YOR265W, strain rbl2, active compounds read low 1.01 | locus YOR270C, strain vph1, active compounds read low 1.04 | locus YOR290C, strain snf2, active compounds read low 0.985 | locus YOR316C, strain cot1, active compounds read low 1.01 | locus YPL051W, strain arl3, active compounds read low 1.01 | locus YPL055C, strain LGE1, active compounds read low 0.996 | locus YPL078C, strain atp4, active compounds read low 1.02 | locus YPL106C, strain sse1, active compounds read low 1.01 | locus YPL240C, strain hsp82, active compounds read low 1.01 | locus YPL241C, strain CIN2, active compounds read low 1 | locus YPL256C, strain CLN2, active compounds read low 0.987 | locus YPR119W, strain clb2, active compounds read low 1.02 | locus YPR141C, strain kar3, active compounds read low 1.01 | locus YPR163C, strain tif3, active compounds read low 1.02 | locus YPR167C, strain met16, active compounds read low 1.01 | strain wtn01, active compounds read low 1.01
